Results filed as inconclusive are left out. Values without a mark were called inactive. Active and inactive are the calls of the source. The call rests on the fitted dose curve; in most records, active means well fitted cell-killing curve with a large enough effect; inconclusive means small, poorly fitted or top-dose-only effect; inactive means flat fitted curve, though single readings scatter. Starred links: 1 amine or outer side, 2 acyl side, 3 side chain; linkers in the order of their positions; H or OH if unused. Positions of bridges follow the written chain, without caps; N, C: chain ends. Non-standard residues stand in square brackets, D forms with d. Residues, ends and D or L forms follow the SMILES beside them. ξ: configuration not given here. *: point of attachment. X3 = C[C@@H](Oc1ccc([C@H](N[*:1])C(=O)[*:2])cc1)[C@]1(/C=C\C(=O)[*:3])CO1; d(aIle) = CC[C@H](C)[C@@H](N)C(=O)O; X2 = CC(C)[C@@H](O)C(C)C(=O)*; ξNMeF = CNC(Cc1ccccc1)C(=O)O; ξT = CC(O)C(N)C(=O)O; ξS = NC(CO)C(=O)O
Experiment: OV-KATE Cancer Cell Toxicity qHTS against the NCATS CANVASS Library (AID 1347345)
Conditions: OV-KATE cells viability, CellTiter-Glo luminescence, 72 h; series mostly up to 38.3 µM; activity change, negative = cytotoxicity: at the top concentration
Text: Natural products and their derivatives continue to be wellsprings of nascent therapeutic potential. However, many laboratories have limited resources for biological evaluation, leaving their previously isolated or synthesized compounds largely or completely untested. To address this issue, the Canvass library of natural products was assembled (https://tripod.nih.gov/canvass), in collaboration with academic and industry researchers, for quantitative high-throughput screening (qHTS) across a diverse set of cell-based and biochemical assays. The pure (>85% purity by liquid chromatography/mass spectrometry [LC/MS]) Canvass library of 346 natural products were submitted by 45 academic laboratories and companies around the world. We collected pure natural products to circumvent deconvolution and structure elucidation due to time and resource limitations. The library was formatted into 1536-well plates and evaluated in 50 qHTS (in an 11-pnt concentration series) bioassays with broad scope of disease-relevant mechanisms. The resulting data set from 50 different assays was then systematically analyzed to identify overall trends and specific natural products with interesting biological activities. Reported herein are the results of each individual qHTS and their corresponding assay protocol. National Center for Advancing Translational Sciences (NCATS), Rockville, MD National Institute of Health (NIH), Bethesda, Maryland
Cancer Cell Toxicity protocol for cell lines COV-362, OV-KATE, OV-SAHO, UWB1.289, UWB1.289-WTBRCA1, HEK-293, HPAF-II, Panc-1005, SW1088, or U-118MG. 1. In a 1536 well, white solid bottom tissue culture plates (Corning 7494), corresponding cells (COV-362, OV-KATE, OV-SAHO, UWB1.289, UWB1.289-WTBRCA1, HEK-293, HPAF-II, Panc-1005, SW1088, or U-118MG) were dispensed in each well at a final concentration of 1000 cells / well (6uL volume) using the Multidrop Combi (Thermo Fisher Scientific) dispenser. 2. The plates were incubated for 4 hours at 37 degrees C/5% CO2/95% Rh. 3. Compounds were pin transferred (~23nL volume) via Wako Pin-tool (Wako Automation, Richmond VA) equipped with a 1536 pin head. The assay plates were treated with compounds in an 11-pnt concentration series with a final concentration range of […] to 85uM. 4. Bortezomib was used as a single dose control (0.5mM column 4, rows 1 - 32) at a final concentration of 1.9uM and as a 16pnt titration (1mM; 1:2 dilution; 16-points; n = 2; column 3, rows 1 - 32) with final concentration range of 0.1nM - 3.8uM. 5. The assay plates were incubated for 72 hours at 37 degrees C/5% CO2/95% Rh. 6. 3uL CellTiter-Glo detection reagent was then added to the plates (columns 2 - 48, rows 1 - 32) and incubated at room temperature for additional 15min. 7. Luminescence signal was acquired via the ViewLux plate reader (PerkinElmer) using a clear filter, 2 second exposure and 2x binning settings.
With C=CC(C)(C)[C@@]12C[C@H]3C(=O)N/C(=C\c4cnc[nH]4)C(=O)N3[C@@H]1Nc1ccccc12 the “activity change, negative = cytotoxicity” value was -0.836%.
In the case of C=C[C@]12C=CCN3CC[C@@]4(c5ccccc5NC(=O)[C@@H]4C1)[C@@H]32, the “activity change, negative = cytotoxicity” value was -4.86%.
With C/C=C(\C)C(=O)O[C@@H]1[C@@H](O)[C@@H]2O[C@H]3[C@H](O[C@@H](CCCCC)CCCCCCC(=O)CCC(=O)OC[C@@H](O2)[C@H]1OC(=O)/C=C/c1ccccc1)O[C@H](C)[C@H](OC(C)=O)[C@@H]3O the Potency was 188 nM (active).
With O[C@H]1C=C[C@@]23CCN(Cc4cc5c(cc42)OCO5)[C@@H]3C1 the “activity change, negative = cytotoxicity” value was -1.08%.
In the case of CO[C@@H](/C=C/CC/C=C/C(=O)O)[C@@H](O)[C@H](C)/C=C(\C)[C@H](O)[C@H](C)C(=O)CCCC1CC(=O)NC(=O)C1, the “activity change, negative = cytotoxicity” value was -3.18%.
For COC1=C(C2=C(OC)C(=O)c3cc4c(c(O)c3C2=O)C(=O)O[C@H](C)C4)C(=O)c2c(cc3c(c2O)C(=O)O[C@H](C)C3)C1=O, the “activity change, negative = cytotoxicity” value was -3.27% [at 12.8 µM].
For C/C=C1/CN2CC[C@]34C(=C(C(=O)OC)[C@H]1C[C@H]23)Nc1ccccc14, the “activity change, negative = cytotoxicity” value was -6.84%.
In the case of C/C=C1/CN2CC[C@@]34c5ccccc5N(C)[C@@H]3[C@@H]2C[C@@H]1[C@H]4C(=O)OC, the “activity change, negative = cytotoxicity” value was 2.65%.
With CC[C@@H]1CN2CCC3(Nc4cccc(OC)c4C3=O)[C@@H]2C[C@@H]1/C(=C\OC)C(=O)OC (some centres undefined) the “activity change, negative = cytotoxicity” value was -1.88%.
With C=C[C@H]1CN2CCc3c([nH]c4cccc(OC)c34)[C@@H]2C[C@@H]1/C(=C\OC)C(=O)OC the “activity change, negative = cytotoxicity” value was -15.4%.
With CO[C@H]1C[C@H](O[C@H]2[C@@H](O)C[C@H](O[C@H]3CC[C@]4(C=O)[C@H]5CC[C@]6(C)C(C7=CC(=O)OC7)CC[C@]6(O)[C@@H]5CC[C@]4(O)C3)O[C@@H]2C)O[C@H](C)[C@H]1O[C@H]1C[C@@H](OC)[C@@H](O[C@@H]2O[C@H](CO)[C@@H](O)[C@H](O)[C@H]2O)[C@@H](C)O1 (some centres undefined) the Potency was 265 nM (active).
With CC[C@]12C=CCN3CC[C@]4(C(=C(C(=O)OC)C1)Nc1ccccc14)[C@@H]32 the “activity change, negative = cytotoxicity” value was -4.22%.
For CCCCC1CC[C@H]2CCCC(CCC)N12 (some centres undefined), the “activity change, negative = cytotoxicity” value was -9.09%.
In the case of CCC(=O)N[C@@H](C[C@H](C)C(Cl)(Cl)Cl)C(=O)N1C(=O)C=C(OC)[C@@H]1C[C@H](C)C(Cl)Cl, the “activity change, negative = cytotoxicity” value was -0.935%.
With c1ccc2nc3c(cc2c1)[nH]c1ccccc13 the “activity change, negative = cytotoxicity” value was -18.3%.
For C=CC(C)(C)[C@@]12C[C@H]3C(=O)N/C(=C/c4cnc[nH]4)C(=O)N3[C@@H]1Nc1ccccc12, the “activity change, negative = cytotoxicity” value was 0.187%.
With CCCC[C@@H]1CC[C@H]2CCCC(CCCO)N12 (some centres undefined) the “activity change, negative = cytotoxicity” value was -0.834%.
With CCCC[C@@H](C)/C=C1/CN2CCC[C@H]2[C@@](C)(O)[C@@H]1O the “activity change, negative = cytotoxicity” value was -4.78%.
In the case of C/C=C1/CN2C3CC1C1=CCC(=O)N4c5ccccc5[C@@]3(C[C@@H]2C2=C[C@H]3C5CC6N(CC[C@@]67c6ccccc6N(C2=O)[C@@H]37)C/C5=C/C)[C@H]14 (some centres undefined), the “activity change, negative = cytotoxicity” value was -23.4%.
In the case of CC[C@H]1CN2CCc3c([nH]c4cccc(OC)c34)[C@@H]2C[C@@H]1/C(=C\OC)C(=O)OC, the “activity change, negative = cytotoxicity” value was -17.9%.
With CO[C@@]12c3c(C)cc(O)c4c(=O)occ(c34)C(=O)[C@@H]1[C@]13COC(=O)c4c(O)cc(C)c(c41)C(=O)[C@H]2[C@@H]3OC(C)=O the “activity change, negative = cytotoxicity” value was 1.95%.
For C1=C2CCCN[C@H]2C2CC1[C@H]1CCCCN1C2 (some centres undefined), the “activity change, negative = cytotoxicity” value was -5.67%.
For C[N+](C)(C)CCc1c[nH]c2ccccc12, the “activity change, negative = cytotoxicity” value was -4.57%.
With CC[C@H](C)[C@H]1NC(=O)[C@@H](NC(=O)C(C)[C@H](O)C(C)C)[C@@H](C)OC(=O)C2COC(=O)CNC(=O)/C=C\[C@]3(CO3)[C@@H](C)Oc3ccc(cc3)[C@H](NC1=O)C(=O)N(C)C(Cc1ccccc1)C(=O)NC(C(C)O)C(=O)N2 (some centres undefined) (X2-T[d(aIle)][X3][ξNMeF][ξT][ξS]; ester 1-C; linker 3-6 via G) the “activity change, negative = cytotoxicity” value was -5.94% [at 22.9 µM].
On the % scale 0 is the no-effect control and ±100 the full control effect; potency means the concentration at half of the fitted maximal effect.
